# Assay results as given in article PMC7862700, “An all-to-all approach to the identification of sequence-specific readers for epigenetic DNA modifications on cytosine”.
# What was measured:
# Assay in all cases: DAPPL (digital affinity profiling via proximity ligation, sequencing); 10 mM Tris-HCl pH 7.5, 50 mM NaCl, 1 mM DTT, 4% glycerol, room temperature, 30 min; GST-TFs on glutathione beads, 16-mer random dsDNA library, 0.1% formaldehyde crosslink after washing; high values mean tight binding
# FLI1 = biological target: T1, FLI1 (Homo sapiens, UniProt Q01543 1-452); conditions: protein: recombinant; tags: N-terminal GST; dsDNA, one strand shown
# T1 sequence: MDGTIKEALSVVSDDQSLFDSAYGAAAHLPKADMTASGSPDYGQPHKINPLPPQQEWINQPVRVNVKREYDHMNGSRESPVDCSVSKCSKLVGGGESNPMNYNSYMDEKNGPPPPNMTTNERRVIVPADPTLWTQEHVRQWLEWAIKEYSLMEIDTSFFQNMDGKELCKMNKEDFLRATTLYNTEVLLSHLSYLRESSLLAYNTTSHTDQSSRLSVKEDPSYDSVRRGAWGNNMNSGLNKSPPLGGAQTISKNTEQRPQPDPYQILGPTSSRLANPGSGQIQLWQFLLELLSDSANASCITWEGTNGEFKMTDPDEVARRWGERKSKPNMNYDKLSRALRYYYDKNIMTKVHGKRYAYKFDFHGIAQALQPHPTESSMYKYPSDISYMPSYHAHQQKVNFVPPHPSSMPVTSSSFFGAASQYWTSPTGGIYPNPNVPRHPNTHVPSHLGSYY
# Method in brief: (§1)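 Each value of binding signal is a hexamer's read frequency for a factor divided by the same hexamer's frequency in the tag-only sample. Barcoded, bead-captured GST fusions of human transcription factors made in yeast were pooled with that sample and incubated with 200 nmole of a random double-stranded 16-mer DNA library in Tris/NaCl/DTT/glycerol buffer at room temperature for 30 min. Washing, 0.1% formaldehyde crosslinking, proximity ligation, PCR and Illumina NextSeq500 sequencing followed.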
# ELK1 = biological target: T2, ELK1 (Homo sapiens, UniProt P19419 1-428); conditions: protein: recombinant; tags: N-terminal GST; dsDNA, one strand shown
# T2 sequence: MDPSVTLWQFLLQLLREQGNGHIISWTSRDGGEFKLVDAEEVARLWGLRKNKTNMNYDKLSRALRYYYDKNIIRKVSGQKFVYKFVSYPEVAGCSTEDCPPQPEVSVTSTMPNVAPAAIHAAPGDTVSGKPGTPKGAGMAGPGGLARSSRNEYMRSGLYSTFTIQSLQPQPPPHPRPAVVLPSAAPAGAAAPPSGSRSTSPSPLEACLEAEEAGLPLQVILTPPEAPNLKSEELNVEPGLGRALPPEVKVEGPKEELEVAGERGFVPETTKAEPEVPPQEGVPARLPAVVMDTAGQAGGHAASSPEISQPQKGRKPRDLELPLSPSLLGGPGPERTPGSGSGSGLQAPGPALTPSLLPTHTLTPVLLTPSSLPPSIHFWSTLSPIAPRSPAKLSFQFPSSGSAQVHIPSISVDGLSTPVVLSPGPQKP
# Method in brief: as §1
# GABPA = biological target: T3, GABPA (Homo sapiens, UniProt Q06546 1-454); conditions: protein: recombinant; tags: N-terminal GST; dsDNA, one strand shown
# T3 sequence: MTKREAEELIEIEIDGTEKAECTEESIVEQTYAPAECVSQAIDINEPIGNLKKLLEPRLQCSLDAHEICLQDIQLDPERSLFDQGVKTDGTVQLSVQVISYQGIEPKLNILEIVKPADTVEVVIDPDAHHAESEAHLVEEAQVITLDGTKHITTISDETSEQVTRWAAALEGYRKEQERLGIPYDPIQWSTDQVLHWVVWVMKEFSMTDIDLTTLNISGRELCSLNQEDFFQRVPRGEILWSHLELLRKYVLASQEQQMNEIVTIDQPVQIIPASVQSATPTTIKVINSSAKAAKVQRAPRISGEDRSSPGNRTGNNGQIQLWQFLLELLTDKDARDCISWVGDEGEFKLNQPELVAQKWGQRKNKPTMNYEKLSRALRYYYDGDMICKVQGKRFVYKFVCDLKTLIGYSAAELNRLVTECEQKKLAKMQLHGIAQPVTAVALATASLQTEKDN
# Method in brief: as §1
# ERG = biological target: T4, ERG (Homo sapiens, UniProt P11308 1-479); conditions: protein: recombinant; tags: N-terminal GST; dsDNA, one strand shown
# T4 sequence: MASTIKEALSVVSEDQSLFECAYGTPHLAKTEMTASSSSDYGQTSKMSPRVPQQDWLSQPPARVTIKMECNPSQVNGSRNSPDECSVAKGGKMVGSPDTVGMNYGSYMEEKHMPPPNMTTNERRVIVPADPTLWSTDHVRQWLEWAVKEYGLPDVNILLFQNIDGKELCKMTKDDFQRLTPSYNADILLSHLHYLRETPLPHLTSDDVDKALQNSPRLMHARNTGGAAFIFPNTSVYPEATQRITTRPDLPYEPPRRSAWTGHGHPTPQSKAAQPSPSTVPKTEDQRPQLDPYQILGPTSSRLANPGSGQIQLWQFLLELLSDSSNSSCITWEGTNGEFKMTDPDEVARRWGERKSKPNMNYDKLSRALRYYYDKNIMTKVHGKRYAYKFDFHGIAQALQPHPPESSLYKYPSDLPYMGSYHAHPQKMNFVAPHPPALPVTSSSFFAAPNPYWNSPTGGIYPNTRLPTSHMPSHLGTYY
# Method in brief: as §1
# ELF1 = ELF1 (Homo sapiens, UniProt P32519 1-619); conditions: protein: recombinant; tags: N-terminal GST; dsDNA, one strand shown
# ELF1, sequence (P32519 whole entry): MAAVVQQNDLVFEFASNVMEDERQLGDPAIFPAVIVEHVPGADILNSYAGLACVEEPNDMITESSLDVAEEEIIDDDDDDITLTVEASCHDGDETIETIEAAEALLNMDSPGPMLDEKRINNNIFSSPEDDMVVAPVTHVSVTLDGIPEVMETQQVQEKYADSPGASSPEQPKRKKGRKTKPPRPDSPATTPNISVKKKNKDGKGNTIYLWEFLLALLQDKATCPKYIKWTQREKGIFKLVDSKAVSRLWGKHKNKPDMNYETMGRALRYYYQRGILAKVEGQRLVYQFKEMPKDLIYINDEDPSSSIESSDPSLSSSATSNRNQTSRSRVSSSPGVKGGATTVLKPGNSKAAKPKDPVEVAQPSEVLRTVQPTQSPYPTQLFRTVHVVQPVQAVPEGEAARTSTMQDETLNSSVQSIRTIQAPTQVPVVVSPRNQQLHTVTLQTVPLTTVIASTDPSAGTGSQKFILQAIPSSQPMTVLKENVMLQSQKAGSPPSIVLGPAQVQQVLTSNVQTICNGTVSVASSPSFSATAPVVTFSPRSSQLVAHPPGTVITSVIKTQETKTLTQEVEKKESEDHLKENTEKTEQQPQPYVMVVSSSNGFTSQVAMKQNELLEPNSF
# Method in brief: as §1
# EHF = biological target: T5, EHF (Homo sapiens, UniProt Q9NZC4 1-300); conditions: protein: recombinant; tags: N-terminal GST; dsDNA, one strand shown
# T5 sequence: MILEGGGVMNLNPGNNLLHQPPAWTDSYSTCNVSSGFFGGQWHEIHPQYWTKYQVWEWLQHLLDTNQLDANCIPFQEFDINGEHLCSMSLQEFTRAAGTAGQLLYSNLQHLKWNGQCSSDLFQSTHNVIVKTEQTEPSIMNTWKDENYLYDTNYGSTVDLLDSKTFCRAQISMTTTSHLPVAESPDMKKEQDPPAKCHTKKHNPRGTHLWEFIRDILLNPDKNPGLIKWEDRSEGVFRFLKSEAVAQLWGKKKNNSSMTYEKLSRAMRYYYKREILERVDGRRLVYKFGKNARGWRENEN
# Method in brief: as §1
# SPI1 = SPI1 (Homo sapiens, UniProt P17947 1-270); conditions: protein: recombinant; tags: N-terminal GST; dsDNA, one strand shown
# Method in brief: as §1
# SPIB = SPIB (Homo sapiens, UniProt Q01892 1-262); conditions: protein: recombinant; tags: N-terminal GST; dsDNA, one strand shown
# SPIB, sequence (Q01892 whole entry): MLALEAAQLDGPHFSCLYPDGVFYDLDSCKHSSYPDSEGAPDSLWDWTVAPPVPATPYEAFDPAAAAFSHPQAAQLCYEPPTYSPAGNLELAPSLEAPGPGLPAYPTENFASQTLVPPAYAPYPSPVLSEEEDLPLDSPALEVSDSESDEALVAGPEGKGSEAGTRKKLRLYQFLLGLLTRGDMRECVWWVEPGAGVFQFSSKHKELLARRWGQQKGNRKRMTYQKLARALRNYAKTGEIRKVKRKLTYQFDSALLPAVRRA
# Method in brief: as §1
# ELK3 = biological target: T6, ELK3 (Homo sapiens, UniProt P41970 1-407); conditions: protein: recombinant; tags: N-terminal GST; dsDNA, one strand shown
# T6 sequence: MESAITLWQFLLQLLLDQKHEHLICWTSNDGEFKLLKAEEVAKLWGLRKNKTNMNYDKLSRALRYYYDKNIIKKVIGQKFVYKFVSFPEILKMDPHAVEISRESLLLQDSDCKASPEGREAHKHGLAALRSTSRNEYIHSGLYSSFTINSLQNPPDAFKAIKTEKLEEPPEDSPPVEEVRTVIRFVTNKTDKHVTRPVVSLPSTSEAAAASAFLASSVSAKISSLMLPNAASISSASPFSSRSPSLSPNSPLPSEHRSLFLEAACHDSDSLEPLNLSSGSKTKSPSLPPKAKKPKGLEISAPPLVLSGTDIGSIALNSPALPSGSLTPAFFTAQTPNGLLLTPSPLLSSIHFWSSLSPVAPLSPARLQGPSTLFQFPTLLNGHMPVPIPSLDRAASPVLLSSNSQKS
# Method in brief: as §1
# FEV = biological target: T7, FEV (Homo sapiens, UniProt Q99581 1-238); conditions: protein: recombinant; tags: N-terminal GST; dsDNA, one strand shown
# T7 sequence: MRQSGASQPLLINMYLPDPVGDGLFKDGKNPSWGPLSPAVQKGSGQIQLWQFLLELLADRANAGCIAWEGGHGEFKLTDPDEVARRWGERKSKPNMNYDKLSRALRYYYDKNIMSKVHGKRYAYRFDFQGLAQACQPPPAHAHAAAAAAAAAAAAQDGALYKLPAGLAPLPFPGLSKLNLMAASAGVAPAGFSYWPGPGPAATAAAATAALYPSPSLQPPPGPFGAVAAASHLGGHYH
# Method in brief: as §1
# ETV5 = ETV5 (Homo sapiens, UniProt P41161 1-510); conditions: protein: recombinant; tags: N-terminal GST; dsDNA, one strand shown
# ETV5, sequence (P41161 whole entry): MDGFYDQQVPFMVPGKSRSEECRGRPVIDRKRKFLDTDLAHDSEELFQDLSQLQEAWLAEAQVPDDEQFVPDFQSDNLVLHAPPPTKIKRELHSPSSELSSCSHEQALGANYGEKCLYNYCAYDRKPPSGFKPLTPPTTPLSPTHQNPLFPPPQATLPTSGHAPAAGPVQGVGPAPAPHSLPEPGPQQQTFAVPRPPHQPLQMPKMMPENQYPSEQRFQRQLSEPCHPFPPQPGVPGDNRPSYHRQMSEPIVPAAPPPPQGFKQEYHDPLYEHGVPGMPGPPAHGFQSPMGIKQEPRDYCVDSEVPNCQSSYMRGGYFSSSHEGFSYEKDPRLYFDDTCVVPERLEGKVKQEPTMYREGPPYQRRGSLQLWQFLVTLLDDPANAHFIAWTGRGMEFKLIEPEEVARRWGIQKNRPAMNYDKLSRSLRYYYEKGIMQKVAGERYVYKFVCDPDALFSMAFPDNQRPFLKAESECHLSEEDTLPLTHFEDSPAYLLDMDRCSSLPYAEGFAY
# Method in brief: as §1
# HSF1 = HSF1 (Homo sapiens, UniProt Q00613 1-529); conditions: protein: recombinant; tags: N-terminal GST; chain copies: 3; dsDNA, one strand shown
# HSF1, sequence (Q00613 whole entry): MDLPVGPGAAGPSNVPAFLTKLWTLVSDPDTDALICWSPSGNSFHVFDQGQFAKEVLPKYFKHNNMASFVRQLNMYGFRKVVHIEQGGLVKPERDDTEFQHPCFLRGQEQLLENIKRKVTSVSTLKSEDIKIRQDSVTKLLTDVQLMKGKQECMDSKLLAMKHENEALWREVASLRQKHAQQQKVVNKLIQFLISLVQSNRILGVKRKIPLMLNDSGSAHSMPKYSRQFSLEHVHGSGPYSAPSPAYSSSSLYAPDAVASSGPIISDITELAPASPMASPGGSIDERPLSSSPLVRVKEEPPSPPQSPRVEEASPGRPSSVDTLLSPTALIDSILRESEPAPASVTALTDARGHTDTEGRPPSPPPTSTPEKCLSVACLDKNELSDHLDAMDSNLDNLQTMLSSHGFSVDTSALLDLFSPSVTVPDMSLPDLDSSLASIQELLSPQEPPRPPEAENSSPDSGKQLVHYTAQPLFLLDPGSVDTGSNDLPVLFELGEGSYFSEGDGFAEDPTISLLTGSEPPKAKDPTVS
# Method in brief: as §1
# SPIC = biological target: T8, SPIC (Homo sapiens, UniProt Q8N5J4 1-248); conditions: protein: recombinant; tags: N-terminal GST; dsDNA, one strand shown
# T8 sequence: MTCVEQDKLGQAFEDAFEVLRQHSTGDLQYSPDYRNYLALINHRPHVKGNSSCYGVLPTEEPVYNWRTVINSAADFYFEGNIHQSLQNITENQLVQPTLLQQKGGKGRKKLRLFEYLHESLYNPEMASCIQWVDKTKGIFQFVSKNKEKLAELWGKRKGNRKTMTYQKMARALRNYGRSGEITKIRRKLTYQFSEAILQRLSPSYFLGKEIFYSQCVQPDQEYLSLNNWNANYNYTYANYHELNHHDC
# Method in brief: as §1
# ELF4 = ELF4 (Homo sapiens, UniProt Q99607 1-663); conditions: protein: recombinant; tags: N-terminal GST; dsDNA, one strand shown
# ELF4, sequence (Q99607 whole entry): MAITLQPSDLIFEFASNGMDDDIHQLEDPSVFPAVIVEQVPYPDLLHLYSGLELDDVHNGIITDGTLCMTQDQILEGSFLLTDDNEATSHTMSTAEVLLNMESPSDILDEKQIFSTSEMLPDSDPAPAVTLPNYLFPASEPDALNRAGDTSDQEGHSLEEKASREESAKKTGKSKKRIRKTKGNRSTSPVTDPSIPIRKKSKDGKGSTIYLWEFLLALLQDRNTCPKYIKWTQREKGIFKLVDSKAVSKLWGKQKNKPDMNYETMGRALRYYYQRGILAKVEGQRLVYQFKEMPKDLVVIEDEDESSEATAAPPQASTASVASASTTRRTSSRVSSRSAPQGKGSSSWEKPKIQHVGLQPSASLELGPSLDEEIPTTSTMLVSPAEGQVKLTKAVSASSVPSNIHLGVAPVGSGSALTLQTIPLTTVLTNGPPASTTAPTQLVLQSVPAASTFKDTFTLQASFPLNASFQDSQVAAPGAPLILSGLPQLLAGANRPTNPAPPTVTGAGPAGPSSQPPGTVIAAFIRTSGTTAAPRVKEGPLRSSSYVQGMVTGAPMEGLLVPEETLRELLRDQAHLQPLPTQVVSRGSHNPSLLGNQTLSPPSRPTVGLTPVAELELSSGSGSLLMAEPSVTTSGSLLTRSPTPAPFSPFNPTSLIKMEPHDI
# Method in brief: as §1
# ELK4 = biological target: T9, ELK4 (Homo sapiens, UniProt P28324-2 1-405); conditions: protein: recombinant; tags: N-terminal GST; dsDNA, one strand shown
# T9 sequence: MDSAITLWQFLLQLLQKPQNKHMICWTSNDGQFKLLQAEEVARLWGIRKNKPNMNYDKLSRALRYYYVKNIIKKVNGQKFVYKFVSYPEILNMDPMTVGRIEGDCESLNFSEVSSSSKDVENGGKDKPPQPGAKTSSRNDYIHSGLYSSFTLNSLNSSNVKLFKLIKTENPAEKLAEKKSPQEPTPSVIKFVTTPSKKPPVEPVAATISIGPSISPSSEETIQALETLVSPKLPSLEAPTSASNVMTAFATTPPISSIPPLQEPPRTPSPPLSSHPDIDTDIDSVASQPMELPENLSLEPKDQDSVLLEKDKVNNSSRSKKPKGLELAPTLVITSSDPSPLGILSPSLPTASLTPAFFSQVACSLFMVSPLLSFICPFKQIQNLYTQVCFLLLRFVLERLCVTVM
# Method in brief: as §1
# ETV2 = biological target: T10, ETV2 (Homo sapiens, UniProt O00321 1-342); conditions: protein: recombinant; tags: N-terminal GST; dsDNA, one strand shown
# T10 sequence: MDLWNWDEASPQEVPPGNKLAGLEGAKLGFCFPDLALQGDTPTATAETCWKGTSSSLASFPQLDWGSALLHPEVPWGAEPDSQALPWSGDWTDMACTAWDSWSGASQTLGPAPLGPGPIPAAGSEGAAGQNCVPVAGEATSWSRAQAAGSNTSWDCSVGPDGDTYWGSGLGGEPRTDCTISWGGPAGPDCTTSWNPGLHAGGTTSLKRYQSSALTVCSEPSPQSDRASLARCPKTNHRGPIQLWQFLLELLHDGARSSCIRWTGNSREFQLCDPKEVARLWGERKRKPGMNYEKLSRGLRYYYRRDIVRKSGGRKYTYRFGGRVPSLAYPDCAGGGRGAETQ
# Method in brief: as §1
# ELF3 = biological target: T11, ELF3 (Homo sapiens, UniProt P78545 1-371); conditions: protein: recombinant; tags: N-terminal GST; dsDNA, one strand shown
# T11 sequence: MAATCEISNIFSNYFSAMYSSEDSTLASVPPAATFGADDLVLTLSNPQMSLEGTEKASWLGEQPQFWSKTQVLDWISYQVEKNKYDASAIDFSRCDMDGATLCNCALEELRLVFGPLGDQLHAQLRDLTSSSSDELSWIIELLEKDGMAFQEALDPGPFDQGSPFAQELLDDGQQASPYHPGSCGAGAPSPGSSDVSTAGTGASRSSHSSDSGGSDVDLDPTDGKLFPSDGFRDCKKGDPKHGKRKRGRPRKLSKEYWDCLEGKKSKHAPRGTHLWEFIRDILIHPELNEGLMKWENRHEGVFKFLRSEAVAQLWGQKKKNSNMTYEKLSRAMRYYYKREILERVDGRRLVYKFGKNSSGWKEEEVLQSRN
# Method in brief: as §1
# CRX = CRX (Homo sapiens, UniProt O43186 1-299); conditions: protein: recombinant; tags: N-terminal GST; dsDNA, one strand shown
# CRX, sequence (O43186 whole entry): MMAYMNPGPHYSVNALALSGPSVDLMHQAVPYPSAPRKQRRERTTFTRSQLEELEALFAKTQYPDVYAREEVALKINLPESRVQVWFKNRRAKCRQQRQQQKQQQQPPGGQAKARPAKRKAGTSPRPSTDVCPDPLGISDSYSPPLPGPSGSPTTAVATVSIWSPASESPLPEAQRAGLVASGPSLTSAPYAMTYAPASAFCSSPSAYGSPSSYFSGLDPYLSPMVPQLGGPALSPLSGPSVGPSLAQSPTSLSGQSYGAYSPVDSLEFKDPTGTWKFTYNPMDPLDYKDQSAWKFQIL
# Method in brief: as §1
# ETV1 = ETV1 (Homo sapiens, UniProt P50549 1-477); conditions: protein: recombinant; tags: N-terminal GST; dsDNA, one strand shown
# ETV1, sequence (P50549 whole entry): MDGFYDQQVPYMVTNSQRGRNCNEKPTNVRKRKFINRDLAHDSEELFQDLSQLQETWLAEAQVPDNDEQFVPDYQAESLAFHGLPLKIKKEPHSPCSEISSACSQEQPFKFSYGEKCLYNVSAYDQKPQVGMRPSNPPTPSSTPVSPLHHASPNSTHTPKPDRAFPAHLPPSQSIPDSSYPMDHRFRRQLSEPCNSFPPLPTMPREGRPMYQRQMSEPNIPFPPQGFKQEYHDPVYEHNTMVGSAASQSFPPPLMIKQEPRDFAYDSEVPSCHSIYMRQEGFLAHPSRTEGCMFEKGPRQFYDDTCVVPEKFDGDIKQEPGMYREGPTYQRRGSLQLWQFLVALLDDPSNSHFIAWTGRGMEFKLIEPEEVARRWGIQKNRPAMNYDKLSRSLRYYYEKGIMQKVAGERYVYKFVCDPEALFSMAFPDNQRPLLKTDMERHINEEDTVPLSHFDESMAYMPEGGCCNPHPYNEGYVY
# Method in brief: as §1
sequence,measurement,setting,value
TACAAT,binding signal,FLI1,"1.29 fold enrichment (6-mer frequency, TF over GST control)"
same,binding signal,ELK1,"1.28 fold enrichment (6-mer frequency, TF over GST control)"
same,binding signal,GABPA,"1.32 fold enrichment (6-mer frequency, TF over GST control)"
same,binding signal,ERG,"1.29 fold enrichment (6-mer frequency, TF over GST control)"
same,binding signal,ELF1,"1.3 fold enrichment (6-mer frequency, TF over GST control)"
same,binding signal,EHF,"1.38 fold enrichment (6-mer frequency, TF over GST control)"
same,binding signal,SPI1,"1.25 fold enrichment (6-mer frequency, TF over GST control)"
same,binding signal,SPIB,"1.26 fold enrichment (6-mer frequency, TF over GST control)"
same,binding signal,ELK3,"1.21 fold enrichment (6-mer frequency, TF over GST control)"
same,binding signal,FEV,"1.29 fold enrichment (6-mer frequency, TF over GST control)"
same,binding signal,ETV5,"1.3 fold enrichment (6-mer frequency, TF over GST control)"
same,binding signal,HSF1,"1.32 fold enrichment (6-mer frequency, TF over GST control)"
same,binding signal,SPIC,"1.25 fold enrichment (6-mer frequency, TF over GST control)"
same,binding signal,ELF4,"1.26 fold enrichment (6-mer frequency, TF over GST control)"
same,binding signal,ELK4,"1.47 fold enrichment (6-mer frequency, TF over GST control)"
same,binding signal,ETV2,"1.31 fold enrichment (6-mer frequency, TF over GST control)"
same,binding signal,ELF3,"1.36 fold enrichment (6-mer frequency, TF over GST control)"
same,binding signal,CRX,"1.44 fold enrichment (6-mer frequency, TF over GST control)"
same,binding signal,ETV1,"1.33 fold enrichment (6-mer frequency, TF over GST control)"
